Laboratory results published in PubChem BioAssay (Tox21).
Values without a mark were called inactive. Inconclusive results are not listed. Where a call stands in place of a potency, no number is given. The source made the active and inactive calls. Unless noted, calls come from the whole dose curve; as a rule, active = well fitted curve in the direction sought with a large enough effect in the repeat runs; inconclusive = weak or mixed curves; inactive = no such curve, though single readings can be large; an effect the other way counts as inactive or inconclusive.

Key:
[1] = qHTS RealTime-Glo MT Cell Viability Assay in HEK293 cells - 24 hour (AID 1224886); note: nearly all actives have a fitted effect of over 50% in size; note: potency is the fitted concentration of half-maximal effect
In short: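 Viability tracked continuously by luminescence as live cells reduce a prosubstrate for NanoLuc; HEK293 cells preincubated 5 h, compound-treated at 37 C, and read at 0, 8, 16, 24, 32 and 40 h.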

[2] = qHTS RealTime-Glo MT Cell Viability Assay in HEK293 cells - 8 hour (AID 1224887); note: nearly all actives have a fitted effect of over 50% in size; note: potency is the fitted concentration of half-maximal effect
In short: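 600 cells/well were plated with the nonlytic NanoLuc/prosubstrate reagent, pre-incubated 5 h, then given 23 nL of compound in DMSO. Incubation at 37 C for 40 h, with luminescence from viable-cell-reduced substrate read repeatedly from 0 h.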

[3] = A CellTox Green Cytotoxicity Assay to monitor cytotoxicity in HEK293 cells - 16 hour (AID 1224888); note: nearly all actives have a fitted effect of over 35% in size
In short: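 HEK293 cells, 600/well, were preincubated 5 hours and then exposed to compounds at 37 C for up to 40 hours. A cell-impermeant cyanine dye staining dead-cell DNA was read by fluorescence at 0, 8, 16, 24, 32 and 40 h time points.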

[4] = A CellTox Green Cytotoxicity Assay to monitor cytotoxicity in HepG2 cells - 8 hour (AID 1224890); note: nearly all actives have a fitted effect of over 45% in size
In short: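 HepG2 cells, 600/well, preincubated 5 h with CellTox Green dye, then exposed to Tox21 compounds in DMSO at 37 C for up to 40 h. Dead-cell DNA fluorescence read at the indicated time point.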

[5] = qHTS assay to identify small molecule antagonists of the estrogen receptor alpha (ER-alpha) signaling pathway using the BG1 cell line in the presence of 0.1 nM 17-beta-estradiol - cell viability counter screen (AID 1259241); note: nearly all actives have a fitted effect of over 40% in size
In short: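 In this screen, hormone-deprived VM7Luc4E2 cells were seeded at 4,000 per well, dosed with compound and 0.1 nM estradiol final, and incubated 22 hr at 37C and 5% CO2; fluorogenic live-cell protease signal reported viability.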

[6] = qHTS assay to identify small molecule antagonists of the androgen receptor (AR) signaling pathway using the MDA cell line in the presence of 0.5 nM R1881 - cell viability counter screen (AID 1259242); note: nearly all actives have a fitted effect of over 45% in size
In short: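 MDA-kb2 cells (MMTV-luciferase, AR/GR responsive) were treated with compounds plus 0.5 nM R1881 (final) for 16 hr at 37C, 0% CO2. Viability was then read in the same wells as live-cell protease fluorescence (CellTiter-Fluor, 30 min).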

[7] = target: Estrogen receptor (Homo sapiens) (UniProt P03372); experiment: qHTS assay to identify small molecule antagonists of the estrogen receptor alpha (ER-alpha) signaling pathway using the BG1 cell line in the presence of 0.1 nM 17-beta-estradiol (AID 1259244); note: nearly all actives have a fitted effect of over 50% in size; note: potency is the fitted concentration of half-maximal effect
Estrogen receptor (Homo sapiens), sequence (P03372 whole entry, looked up): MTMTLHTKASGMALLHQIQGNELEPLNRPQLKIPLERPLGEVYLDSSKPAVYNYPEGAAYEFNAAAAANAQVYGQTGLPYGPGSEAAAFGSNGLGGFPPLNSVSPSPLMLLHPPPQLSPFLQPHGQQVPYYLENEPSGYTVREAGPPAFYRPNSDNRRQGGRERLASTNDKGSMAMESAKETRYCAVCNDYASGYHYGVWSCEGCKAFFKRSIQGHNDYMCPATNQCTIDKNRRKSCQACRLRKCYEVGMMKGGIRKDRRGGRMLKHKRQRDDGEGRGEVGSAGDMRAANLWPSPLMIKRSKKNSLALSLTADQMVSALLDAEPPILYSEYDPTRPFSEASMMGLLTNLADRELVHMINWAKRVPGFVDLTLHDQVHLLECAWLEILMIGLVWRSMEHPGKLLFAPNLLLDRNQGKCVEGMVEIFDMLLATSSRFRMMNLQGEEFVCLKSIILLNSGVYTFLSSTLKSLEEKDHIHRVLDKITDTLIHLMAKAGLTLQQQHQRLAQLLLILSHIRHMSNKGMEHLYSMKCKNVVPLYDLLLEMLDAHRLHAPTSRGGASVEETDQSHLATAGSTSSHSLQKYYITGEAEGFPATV
In short: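 VM7Luc4E2 cells (endogenous full-length ER-alpha, 4×ERE-luciferase), kept 5 days in phenol red-free, charcoal-stripped FBS medium; 4,000 cells/well. Compounds added with 0.1 nM (final) 17beta-estradiol, 22 hr at 37C; luminescence read with ONE-Glo after 30 min.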

[8] = qHTS assay to identify small molecule phospholipidosis (PLD) inducers (AID 1259344; active = well fitted curve in the direction sought with a large enough effect; an effect the other way counts as inactive or inconclusive)
In short: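 Phospholipidosis is scored by imaging LipidTOX-stained pits in HepG2 cells exposed to compound for 24 h at 37 C; pit counts and integrated intensities per well and per cell serve as outputs.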

[9] = qHTS assay to identify small molecule HDAC inhibitors (AID 1259364); note: top concentration of the series differs between compounds; nearly all actives have a fitted effect of over 45% in size
In short: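 Wild-type HCT-116 cells, plated overnight at 37 C, exposed to compounds 2 hr at 37 C; luminogenic HDAC-Glo substrate then added 30 min at room temperature. Luminescence reports relative endogenous class I/II HDAC activity.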

[10] = qHTS assay to identify small molecule HDAC inhibitors - cell viability counter screen (AID 1259365); note: series mostly up to about 92 µM; nearly all actives have a fitted effect of over 50% in size
In short: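 Measured quantity is CellTiter-Glo luminescence from wild-type HCT-116 cells after compound incubation of 2hr at 37C, 5% CO2; reagent developed 30min at room temperature.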

[11] = qHTS assay to identify small molecule agonists of the sonic hedgehog signaling (Shh) pathway - cell viability counter screen (AID 1259366); note: nearly all actives have a fitted effect of over 50% in size
In short: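 In quantitative high-throughput format, 3T3 Gli1-Luc cells were exposed to compounds for 24hr and multiplexed for viability using CellTiter-Fluor, incubated 1hr at 37C before the fluorescence read.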

[12] = qHTS assay to identify small molecule antagonists of the sonic hedgehog signaling (Shh) pathway - cell viability counter screen (AID 1259367); note: nearly all actives have a fitted effect of over 55% in size; note: potency is the fitted concentration of half-maximal effect
In short: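 Cells: 3T3 Gli1-Luc, 2,000/well, 4 hr pre-incubation. Compounds in DMSO, then conditioned medium. Incubation 24 hr, 37C, 5% CO2. CellTiter-Fluor at 23 hr, 1 hr, fluorescence.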

[13] = qHTS assay to identify small molecule agonists of the sonic hedgehog signaling (Shh) pathway (AID 1259368; calls by dose curve;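 note: NIH/3T3-derived 3T3Gli1-Luc cells carrying a stable Gli1-driven firefly luciferase reporter; series mostly up to about 92 µM; nearly all actives have a fitted effect of over 15% in size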)
In short: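 NIH/3T3-derived 3T3Gli1-Luc cells with stably integrated Gli1-driven firefly luciferase, 2,000 cells/well, compounds added after 4 hr. Incubated 24 hr at 37C, 5% CO2; luminescence read after 30 min with luciferase reagent at room temperature.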

[14] = qHTS assay to identify small molecule antagonists of the sonic hedgehog signaling (Shh) pathway (AID 1259369; calls by dose curve; note: nearly all actives have a fitted effect of over 45% in size; note: potency is the fitted concentration of half-maximal effect)
In short: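 NIH/3T3-derived Gli1-Luc reporter cells plated 4 h, dosed with compound, then stimulated with conditioned medium for 24 h at 37 C. Firefly luciferase luminescence read after 30 min with detection reagent at room temperature.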

[15] = target: Estrogen receptor beta (Homo sapiens) (UniProt Q92731); experiment: qHTS assay to identify small molecule agonists of the estrogen receptor beta (ER-beta) signaling pathway (AID 1259377; active = well fitted activation curve with a large enough effect in the signal ratio in the repeat runs, not every such curve was filed as active; the % refers to the signal ratio)
Estrogen receptor beta (Homo sapiens), sequence (Q92731 whole entry, looked up): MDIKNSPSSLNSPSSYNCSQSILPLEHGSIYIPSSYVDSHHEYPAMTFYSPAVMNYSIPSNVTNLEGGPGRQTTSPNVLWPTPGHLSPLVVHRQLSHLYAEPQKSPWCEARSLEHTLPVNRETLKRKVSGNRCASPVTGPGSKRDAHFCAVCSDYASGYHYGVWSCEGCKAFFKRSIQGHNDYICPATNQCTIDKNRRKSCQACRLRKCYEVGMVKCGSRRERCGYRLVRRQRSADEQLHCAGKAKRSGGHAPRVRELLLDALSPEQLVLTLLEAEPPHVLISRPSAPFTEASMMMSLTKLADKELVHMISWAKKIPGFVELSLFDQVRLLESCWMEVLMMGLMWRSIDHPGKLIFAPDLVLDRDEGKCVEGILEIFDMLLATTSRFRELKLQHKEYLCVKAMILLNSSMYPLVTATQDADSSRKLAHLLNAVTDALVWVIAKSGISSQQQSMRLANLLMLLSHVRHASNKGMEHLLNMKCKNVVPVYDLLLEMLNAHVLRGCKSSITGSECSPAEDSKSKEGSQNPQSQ
In short: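 Reporter cells (HEK293T, ER-beta-UAS-bla) receive compounds or DMSO after a 6 hr pre-incubation. They then incubate 16 hr at 37C/5% CO2, and fluorescence from LiveBLAzer B/G substrate is measured after 2 hours at room temperature.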

[16] = target: Estrogen receptor beta (Homo sapiens) (UniProt Q92731); experiment: qHTS assay to identify small molecule antagonists of the estrogen receptor beta (ER-beta) signaling pathway (AID 1259378; active = well fitted inhibition curve with a large enough effect in the signal ratio in the repeat runs, not every such curve was filed as active; the % refers to the signal ratio)
In short: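 Antagonist mode: compounds added to beta-lactamase reporter HEK293T ER-beta-UAS cells stimulated with E2 (1nM final), 16 hr at 37C. LiveBLAzer B/G FRET substrate, 2 hours room temperature, fluorescence read-out.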

[17] = qHTS assay to identify small molecule agonists of the androgen receptor (AR) signaling pathway in the presence of an antagonist - cell viability counter screen (AID 1259379);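 note: MDA-kb2 human breast cancer cells carrying an MMTV luciferase reporter; series mostly up to about 92 µM; nearly all actives have a fitted effect of over 25% in size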
In short: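 MDA-kb2 cells (MMTV-luciferase, AR/GR), 3,000/well, 5 h attachment, then 3.0 µM nilutamide (final) and compounds at 15 concentrations. Viability by CellTiter-Fluor fluorescence after 16 h at 37 °C, 0% CO2, in the reporter wells.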

[18] = qHTS RealTime-Glo MT Cell Viability Assay in HepG2 cells - 0 hour (AID 1224889); note: nearly all actives have a fitted effect of over 50% in size
In short: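 Viability was tracked continuously by NanoLuc luminescence from prosubstrate reduced by living HepG2 cells, at successive time points over 40 h of compound exposure. Cells with reagent were preincubated 5 h at 37 °C before compound addition.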

[19] = qHTS assay to identify small molecule agonists of the estrogen receptor beta (ER-beta) signaling pathway - cell viability counter screen (AID 1259380); note: nearly all actives have a fitted effect of over 30% in size
In short: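 ER-beta-UAS-bla HEK293T cells in medium with 2% charcoal-stripped FBS, pre-incubated 6 hr, then treated 16 hr at 37C. Cytotoxicity read in the same wells by CellTiter-Glo luminescence after 30 min at room temperature.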

[20] = target: Androgen receptor (Homo sapiens) (UniProt P10275); experiment: qHTS assay to identify small molecule antagonists of the androgen receptor (AR) signaling pathway using the MDA cell line in the presence of 0.5 nM R1881 (AID 1259243); note: nearly all actives have a fitted effect of over 50% in size
Androgen receptor (Homo sapiens), sequence (P10275 whole entry, looked up): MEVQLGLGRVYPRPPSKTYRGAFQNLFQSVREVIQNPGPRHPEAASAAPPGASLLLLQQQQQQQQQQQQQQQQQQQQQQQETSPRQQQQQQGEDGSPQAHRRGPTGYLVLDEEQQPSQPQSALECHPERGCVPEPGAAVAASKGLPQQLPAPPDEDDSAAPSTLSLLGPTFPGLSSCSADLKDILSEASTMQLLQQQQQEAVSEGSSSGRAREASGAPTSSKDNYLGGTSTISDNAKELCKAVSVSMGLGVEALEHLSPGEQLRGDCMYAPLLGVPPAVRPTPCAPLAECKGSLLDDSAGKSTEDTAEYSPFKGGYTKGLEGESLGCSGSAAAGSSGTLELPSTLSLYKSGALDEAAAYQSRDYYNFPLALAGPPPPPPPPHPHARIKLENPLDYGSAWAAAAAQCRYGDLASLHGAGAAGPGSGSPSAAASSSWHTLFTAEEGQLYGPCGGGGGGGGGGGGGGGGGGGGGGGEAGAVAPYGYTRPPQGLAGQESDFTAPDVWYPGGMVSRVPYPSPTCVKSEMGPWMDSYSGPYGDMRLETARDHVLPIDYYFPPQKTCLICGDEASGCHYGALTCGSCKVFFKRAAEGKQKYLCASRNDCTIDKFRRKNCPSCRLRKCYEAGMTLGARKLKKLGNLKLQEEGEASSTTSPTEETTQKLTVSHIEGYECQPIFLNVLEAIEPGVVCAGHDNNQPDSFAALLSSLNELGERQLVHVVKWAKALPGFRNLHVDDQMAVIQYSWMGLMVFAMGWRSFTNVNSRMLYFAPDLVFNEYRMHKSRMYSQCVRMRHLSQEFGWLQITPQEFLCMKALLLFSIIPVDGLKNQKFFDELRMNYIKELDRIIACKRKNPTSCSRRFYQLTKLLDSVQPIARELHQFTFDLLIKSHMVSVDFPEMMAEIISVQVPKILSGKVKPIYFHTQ
In short: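 MDA-kb2 cells (MMTV-luciferase, responsive to AR and GR) at 3,000/well, rested 5 h at 37C, 0% CO2, then given compounds plus 0.5 nM R1881 (final) for 16 hr. Luciferase read with ONE-Glo after 30 min at room temperature.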

Row | SMILES | Potency [1] | Potency [2] | Potency [3] | Potency [4] | Potency [5] | Potency [6] | Potency [7] | Potency [8] | Potency [9] | Potency [10] | Potency [11] | Potency [12] | Potency [13] | Potency [14] | outcome [15] | Potency [16] | Potency [17] | Potency [18] | Potency [19] | Potency [20]
1 | CCCCCCCCCCCCCCCCC(C(=O)O)C(O)(CC(=O)O)C(=O)O (configuration not stated) | inactive | inactive | inactive | inactive | inactive | inactive | inactive | inactive | inactive | inactive | inactive | inactive | inactive | inactive | inactive | inactive | inactive |  |  | 
2 | CCSCC | inactive | inactive | inactive | inactive |  | inactive |  |  | inactive | inactive |  | 57.6 µM (active) | inactive | 18.2 µM (active) | inactive |  | inactive | inactive |  | 
3 | [Cl][Eu]([Cl])[Cl] | inactive | inactive | inactive | inactive |  | inactive | inactive |  | inactive | inactive |  |  | inactive | 7.7 µM (active) |  |  | inactive | inactive | inactive | 
4 | Cc1ccc(Cl)c(N)c1Cl | inactive | inactive | inactive | inactive | inactive | inactive |  |  | inactive | inactive |  | 61.1 µM (active) | inactive | 21.7 µM (active) | inactive | inactive | inactive | inactive | inactive | 
5 | CC(C)=NNC(N)=S | inactive | inactive | inactive |  |  | inactive | inactive |  | inactive | inactive | inactive |  | inactive | 13.7 µM (active) | inactive |  | inactive | inactive |  | 
6 | CC1(C)[C@H](C(=O)OCc2cccc(Oc3ccccc3)c2)[C@@H]1C=C(Cl)Cl | inactive | inactive | inactive | inactive |  | inactive | inactive |  | inactive | inactive | inactive | inactive | inactive | inactive |  |  | inactive | inactive | inactive | inactive
7 | C=CCc1cc(S(=O)(=O)c2ccc(O)c(CC=C)c2)ccc1O | 27.5 µM (active) | 24.5 µM (active) | inactive | inactive | inactive | inactive | 61.1 µM (active) |  | inactive | inactive |  | 24.3 µM (active) | inactive | inactive |  |  |  |  |  | inactive
8 | CC(Cc1ccc(O)c(O)c1)C(C)Cc1ccc(O)c(O)c1 (configuration not stated) | 34.7 µM (active) | 43.6 µM (active) | inactive |  | inactive | inactive | inactive |  | inactive | inactive |  |  | inactive | 13.7 µM (active) |  |  |  | inactive |  | 
